Assay results from PubChem BioAssay (NCATS).
Results filed as inconclusive are left out. Activity calls are given as the source filed them. Unless noted, calls come from the whole dose curve.

Assays:
[1] = qHTS for Inhibitors of the Functional Ribonucleoprotein Complex (vRNP) of Lassa (LASV) Arenavirus: LASV Primary Screen - GLuc reporter signal (AID 1347082; calls by dose curve; tested in HEK293 reporter line; note: % is set by controls: 0 for no effect and ±100 for the full control effect; nearly all actives have a fitted effect of over 60% in size)
[2] = qHTS for Inhibitors of the Functional Ribonucleoprotein Complex (vRNP) of Lassa (LASV) Arenavirus: Viability assay - alamar blue signal for LASV Primary Screen (AID 1347083; calls by dose curve; tested in HEK293 reporter line; note: % is set by controls: 0 for no effect and ±100 for the full control effect; nearly all actives have a fitted effect of over 80% in size)
[3] = qHTS for Inhibitors of the Functional Ribonucleoprotein Complex (vRNP) of Lymphocytic Choriomeningitis Arenaviruses (LCMV): Viability assay - alamar blue signal for LCMV Primary Screen (AID 1347085; calls by dose curve; tested in HEK293 reporter line; note: % is set by controls: 0 for no effect and ±100 for the full control effect; nearly all actives have a fitted effect of over 80% in size)
[4] = target: Nucleoprotein (Lymphocytic choriomeningitis virus (strain Armstrong)) (UniProt P09992); experiment: qHTS for Inhibitors of the Functional Ribonucleoprotein Complex (vRNP) of Lymphocytic Choriomeningitis Arenaviruses (LCMV): LCMV Primary Screen - GLuc reporter signal (AID 1347086); note: % is set by controls: 0 for no effect and ±100 for the full control effect; nearly all actives have a fitted effect of over 70% in size
[5] = test system: Zika virus NS2B-NS3 protease; experiment: Primary screen GU AMC qHTS for Zika virus inhibitors (AID 1347154; active = well fitted curve in the direction sought with a large enough effect; an effect the other way counts as inactive or inconclusive;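 note: 0% = no-inhibitor control and -100% = no-enzyme control; nearly all actives have a fitted effect of over 70% in size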)
Outline: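 Unlinked Zika NS2B hydrophilic domain–NS3 protease complex at 25 nM in 10 mM Tris-HCl pH 8.0, 0.01% Tween 20, with an AMC peptide substrate. Fluorescence change (340/450 nm) over 15 min at room temperature, normalized to controls, fitted to 4-parameter Hill.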

[6] = Primary qHTS for small molecule stabilizers of the endoplasmic reticulum resident proteome: Secreted ER Calcium Modulated Protein (SERCaMP) assay (AID 1508630; active = well fitted curve in the direction sought with a large enough effect; an effect the other way counts as inactive or inconclusive; note: % is set by controls: 0 for no effect and ±100 for the full control effect)
Outline: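 GLuc-SERCaMP-expressing SH-SY5Y cells, pretreated 16 h with compound, are challenged with thapsigargin to empty ER calcium stores; after 4 h, coelenterazine is added directly to the medium and luminescence is imaged.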

[7] = qHTS for inhibitors of Rabies Virus screened against the NCATS CANVASS Library (AID 1347402); note: 0% is about no effect
[8] = Cytotoxicity counterscreen for inhibitors of SARS-CoV-2 cell entry (AID 1645845); note: % is set by controls: 0 for no effect and ±100 for the full control effect; nearly all actives have a fitted effect of over 50% in size
Outline: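 HEK293-ACE2 cells (Expi293F stably expressing human ACE2) seeded overnight, then compound for 1 h plus 48 h at 37C. Viability as ATP content by luminescence; normalized to wells with cells and media-only wells.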

[9] = Primary qHTS to identify inhibitors of SARS-CoV-2 cell entry (AID 1645846); settings: activity change, negative = inhibition: at 57.1 µM (top of the series) unless noted; note: nearly all actives have a fitted effect of over 45% in size
Outline: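 Inhibition of spike-mediated entry was scored in human ACE2-transfected Expi293F cells. Particles were MLV-pseudotyped with Wuhan-Hu-1 S carrying a 19-aa C-terminal deletion; signal was luciferase after two days, scaled between spike PP and fusion-protein-free PP.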

Chain of Nucleoprotein (Lymphocytic choriomeningitis virus (strain Armstrong)) (P09992 whole entry, looked up): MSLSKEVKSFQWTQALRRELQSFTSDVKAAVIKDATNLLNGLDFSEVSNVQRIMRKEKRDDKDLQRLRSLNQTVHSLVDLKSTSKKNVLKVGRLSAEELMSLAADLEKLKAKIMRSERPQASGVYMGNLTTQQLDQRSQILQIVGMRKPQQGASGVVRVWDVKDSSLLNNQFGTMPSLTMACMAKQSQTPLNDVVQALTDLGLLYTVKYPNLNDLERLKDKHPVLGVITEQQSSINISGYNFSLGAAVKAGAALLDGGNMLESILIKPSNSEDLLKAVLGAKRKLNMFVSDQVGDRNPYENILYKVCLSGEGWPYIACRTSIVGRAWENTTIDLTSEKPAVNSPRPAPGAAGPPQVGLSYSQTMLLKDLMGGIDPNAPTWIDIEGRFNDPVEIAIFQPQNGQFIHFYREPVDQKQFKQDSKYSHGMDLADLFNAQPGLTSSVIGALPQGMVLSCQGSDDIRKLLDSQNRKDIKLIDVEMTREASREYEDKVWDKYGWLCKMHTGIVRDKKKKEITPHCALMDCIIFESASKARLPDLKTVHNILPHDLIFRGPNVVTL

CC(C)C1=CC2=CC[C@@H]3[C@](C)(CCC[C@@]3(C)C(=O)O)[C@H]2CC1
inactive: Potency [1] | Potency [2] | Potency [3] | Potency [4]

COc1c2ccoc2c(OC[C@@H](O)C(C)(C)O)c2oc(=O)ccc12
inactive: Potency [1] | Potency [2] | Potency [3] | Potency [4]

COc1cc2c(c(OC)c1OC)-c1c(cc3c(c1OC)OCO3)CC(C)C(C)C2 (centres undefined)
inactive: Potency [1] | Potency [2] | Potency [3] | Potency [4]

Oc1cc(O)cc(C=Cc2ccc(O)c(O)c2)c1
inactive: Potency [1] | Potency [2] | Potency [3] | Potency [4]

CC(=O)O[C@H]1C(=O)[C@@]2(C)C([C@H](OC(=O)c3ccccc3)[C@]3(O)C[C@H](OC(=O)[C@H](O)[C@@H](NC(=O)c4ccccc4)c4ccccc4)C(C)=C1C3(C)C)[C@]1(OC(C)=O)CO[C@@H]1C[C@H]2O (some centres undefined)
inactive: Potency [1] | Potency [2] | Potency [3] | Potency [4]

O=C(Nc1cccc(C(F)(F)F)c1)Nc1cc(S(=O)(=O)NC2CC2)ccc1-c1ccsc1
inactive: Potency [1] | Potency [2] | Potency [3] | Potency [4]

CC1=CC2=C(C=O)C(=O)C(C)(O)C(O)C2=CO1 (centres undefined)
inactive: Potency [1] | Potency [2] | Potency [3] | Potency [4]

COc1cc2c(cc1OC)C(C(=O)c1ccc(OC)c(OC)c1O)=NCC2
inactive: Potency [1] | Potency [2] | Potency [3] | Potency [4]

Cc1nc(C)c(C)nc1C
inactive: Potency [1] | Potency [2] | Potency [3] | Potency [4]

CC1(C)CCC[C@@](C)([C@H]2CC[C@]3(C)[C@@H]2[C@H](O)CC2[C@@]4(C)CC[C@H](O)C(C)(C)[C@@H]4[C@@H](O)C[C@]23C)O1 (some centres undefined)
inactive: Potency [1] | Potency [2] | Potency [3] | Potency [4]

O=C(O)CCC[C@H](O)\C=C/C=C/C=C/[C@H](O)C/C=C\CCCCCO
inactive: activity change, negative = inhibition [1] 12% [at 0.757 µM] | activity change, negative = reduced viability [2] 2.93% [at 0.757 µM] | activity change, negative = lower viability [3] -25.2% [at 0.757 µM] | activity change, negative = inhibition [4] -1.08% [at 0.757 µM]

CN(CCCC(=O)c1cccnc1)N=O
inactive: Potency [1] | Potency [2] | Potency [3] | Potency [4] | Potency [5]

COc1ccc(CCN)cc1
inactive: Potency [1] | Potency [2] | Potency [3] | Potency [4] | Potency [5] | Potency [6]

c1cncc(C2CCCN2)c1 (centres undefined)
inactive: Potency [1] | Potency [2] | Potency [3] | Potency [4] | Potency [5] | Potency [6]

CNCC/C=C/c1cccnc1
inactive: Potency [1] | Potency [2] | Potency [3] | Potency [4] | Potency [5] | Potency [6]

COc1cc2oc3ccccc3c(=O)c2cc1OC
inactive: Potency [1] | Potency [2] | Potency [3] | Potency [4] | outcome [7]

O=C(O)C(O)Cc1ccc(O)c(O)c1 (centres undefined)
-13% [at 114 µM]: activity change, negative = inhibition [9]
inactive: Potency [1] | Potency [2] | Potency [3] | Potency [4] | outcome [7] | Potency [8]
